HT1080NT lethal: kills 2HG-producing HT-1080-NT fibrosarcoma cells. HT-1080-NT fibrosarcoma viability, CellTiter-Glo ATP luminescence, 48 h. Potency, µM (highest dose often 46.1 µM), hits mostly cytotoxic. hit rate 1.6% among 360,000. AID 686970;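 also: NT is the 2HG producing partner of a matched IDH1 knockdown line; nearly all actives have a fitted effect of over 55% in size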
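Read-out is CellTiter-Glo luminescence after 10 minutes at room temperature, following 48 hours' compound treatment of HT-1080-NT cells (750 cells/well, RPMI, 5% FBS, 37 degrees C).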
TDP1 cell noCPT: qHTS for Inhibitors of human tyrosyl-DNA phosphodiesterase 1 (TDP1): qHTS in cells in absence of CPT | DT40 Tdp1-/- hTDP1 cells, no CPT, ATP luminescence, 48 h | Potency, µM (top dose mostly 46.2 µM), most hits filed as inhibitors | hit rate 15% among 420,000 | AID 686978, 2013; also: nearly all actives have a fitted effect of over 55% in size
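Compound effects on proliferation are scored in DT40 Tdp1-/-;hTDP1 cells in the absence of CPT. ATP levels (CellTiter-Glo luminescence) are recorded after a ≥48 hr, 37 °C incubation.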
TDP1 cell CPT: growth inhibition of DT40 Tdp1-/-;hTDP1 cells with camptothecin (screen for TDP1 inhibitors); chicken DT40 Tdp1-/-;hTDP1 cells + 20 nM CPT, ATP luminescence, 48 h; hit rate 12% among 420,000; Potency, µM (top dose mostly 46.2 µM), hits mostly inhibitors; also: nearly all actives have a fitted effect of over 55% in size
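Chicken DT40 Tdp1-/- cells stably complemented with human TDP1 were seeded at 400 cells/well in medium containing 20 nM camptothecin, exposed to pin-transferred compounds, and grown at 37 °C for at least 48 hr. Viability was read as ATP luminescence.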
HT1080 IDH1KD tx: HT-1080 IDH1 knockdown cell toxicity (counter line); hit rate 2% among 360,000; HT-1080 IDH1 knockdown viability, ATP luminescence, 48 h; AID 686971; Potency, µM (titrated, usually from 46.1 µM), most hits filed as cytotoxic
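Viability of IDH1-knockdown HT-1080 fibrosarcoma cells was assessed by CellTiter-Glo after 48 h at 37 °C with titrated compound; concentration-effect curves were classified by fit quality and response size.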
12-LOX inh: blocks human arachidonate 12S-lipoxygenase. Potency, µM (highest dose often 108 µM), usual class: inhibitors. hit rate 1.1% among 580,000. AID 1671190. P18054. purified 12hLO, xylenol orange hydroperoxide absorbance
Target sequence (P18054 whole entry, looked up): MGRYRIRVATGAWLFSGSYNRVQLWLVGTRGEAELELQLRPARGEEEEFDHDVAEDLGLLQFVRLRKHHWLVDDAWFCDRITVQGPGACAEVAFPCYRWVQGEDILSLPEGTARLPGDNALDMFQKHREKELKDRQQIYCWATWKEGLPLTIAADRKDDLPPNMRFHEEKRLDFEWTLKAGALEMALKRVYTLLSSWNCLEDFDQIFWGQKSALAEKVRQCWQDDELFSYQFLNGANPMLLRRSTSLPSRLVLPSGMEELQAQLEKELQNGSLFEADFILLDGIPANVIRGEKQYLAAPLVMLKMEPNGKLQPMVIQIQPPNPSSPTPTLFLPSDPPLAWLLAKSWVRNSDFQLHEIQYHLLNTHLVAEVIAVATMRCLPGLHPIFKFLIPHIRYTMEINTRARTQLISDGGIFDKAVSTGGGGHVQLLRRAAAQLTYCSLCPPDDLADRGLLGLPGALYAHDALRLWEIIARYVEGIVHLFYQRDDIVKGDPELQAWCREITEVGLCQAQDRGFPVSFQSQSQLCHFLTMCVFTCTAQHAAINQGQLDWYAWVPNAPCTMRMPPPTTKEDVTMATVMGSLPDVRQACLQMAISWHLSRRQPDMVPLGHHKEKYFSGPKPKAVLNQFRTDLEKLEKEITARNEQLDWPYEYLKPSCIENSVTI
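Purified human 12hLO (150 nM final) in 25 mM Hepes, 0.01% Triton X-100, pH 7.0 was preincubated 15 min at room temperature with compound. Then 40 uM arachidonic acid was added, 30 min. Hydroperoxide was read by Fe-XO absorbance ratio 573/405 nm.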
IL1B secr inh: inflammasome signaling inhibition, IL-1 beta readout. THP-1 LPS/ATP IL-1B secretion, AlphaLISA, 16 h; hits give low values. activity change, % at 57.5 µM. hit rate 4.7% among 360,000. AID 743279; in the data active = activity change below about -50%; inconclusive = mostly about -30% to -49%
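THP-1 cells pretreated 1 hr with compounds (up to 57.5 uM final), then stimulated with LPS (250 ng/mL final) plus ATP (1.25 mM final); secreted IL-1B measured by AlphaLISA after 16 hr, decreased signal indicating inhibition.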
A number is an active result; 0 = inactive; ? = inconclusive; - = not tested or not shown. Many of the other results were omitted from the sample, so hits are more common in it than they were. Unless noted, calls follow the shape of the dose curve; as a rule, active = well fitted curve in the direction sought with a large enough effect; inconclusive = small, poorly fitted or top-dose-only effect, or another doubt; inactive = no such curve, though single readings can be large; an effect the other way counts as inactive or inconclusive.

SMILES	HT1080NT lethal	TDP1 cell noCPT	TDP1 cell CPT	HT1080 IDH1KD tx	12-LOX inh	IL1B secr inh
O=C(NCc1ccc(Cl)cc1)C(=O)NCC(c1cccnc1)N1CCN(c2ccc(F)cc2)CC1 (stereo not drawn)	0	8.2µM	6.51µM	?	0	0
N#Cc1ccc(NC(=O)CNc2cc(S(=O)(=O)N3CCCCC3)ccc2N2CCCCC2)cc1	-	-	-	-	16µM	-
COc1ccccc1Cn1c(CNS(=O)(=O)c2ccc3c(c2)CCCC3)nc2cccnc21	-	?	?	-	0	-
Cn1c(=O)c2c(-c3ccccc3)n3c(c2n(C)c1=O)C(c1ccccc1[N+](=O)[O-])Nc1ccccc1-3 (stereo not drawn)	-	0	23.1µM	-	0	-
Cc1ccc(-n2ccc(=O)c(C(=O)Nc3cc(C(F)(F)F)ccc3Cl)n2)cc1	-	-	-	-	0	-
CC(C)(C)C1CCC(=O)N(CCC#N)CC1 (stereo not drawn)	0	0	0	0	0	0
O=[N+]([O-])c1c(NCCO)cc(N2CCCCC2)c2nonc12	0	0	0	0	?	0
CC(=O)Oc1cccc(/C=C2\Sc3ccccc3C2=O)c1	0	?	0	0	?	0
CCN(C(=O)Nc1cn(CC(C)C)c(=O)c2ccccc12)c1cc(C)ccc1C	-	9.2µM	9.2µM	-	0	-
CCOC(=O)c1cc(-c2ccccc2)n(CCC(=O)O)c1C	0	0	0	0	0	0
Cc1ccc(-c2cc(-c3ccccc3)[nH]c(=S)c2C#N)cc1	0	0	0	0	0	0
CCOC(=O)[C@]12CCC=C1N(Cc1ccc(Cl)cc1Cl)C(=O)[C@H](CC(=O)NCCc1ccccc1OC)C2	?	?	?	?	0	?
CCN(CC)S(=O)(=O)c1ccc(C)c(N=CN(C)C)c1	-	-	-	-	0	-
CCOC(=O)C(C)C(C)=O (stereo not drawn)	?	6.51µM	6.51µM	58µM	-	?
O=C(NNc1cccc(Cl)n1)Nc1ccccc1F	0	0	0	0	0	0
CCOC(=O)N1CCN(C(=O)C(NC(=O)c2ccc(CC)cc2)C(C)C)CC1 (stereo not drawn)	0	5.8µM	8.2µM	0	0	0
COc1ccc(CN2C(=O)O[C@@H]3CN(C4CCCCC4)C[C@@H]32)cc1OC	-	-	-	-	0	-
COc1cccc(O)c1CN1CCC(C(=O)Nc2ccc(-c3cccc(C)c3)cc2)CC1	23.1µM	16.4µM	?	18.4µM	?	-95.0
CNc1snc(C)c1C(=O)OCC(=O)Nc1ccc(C)cc1F	0	10.3µM	?	0	0	0
CC(Oc1ccc(F)cc1)C(=O)Nc1nc(-c2ccccn2)cs1 (stereo not drawn)	?	5.17µM	1.3µM	?	0	-102.2
Cc1ccc(S(=O)(=O)/N=C2/NC(=O)/C(=C\c3ccco3)S2)cc1	0	0	0	0	?	0
Cc1ccc(NC(=O)CSc2nnc(COc3ccc(C#N)cc3)n2-c2ccccc2)cc1C	0	?	?	0	0	0
O=C(/C=C/c1ccc(Cl)cc1)N1CCN(c2ccccn2)CC1	0	?	0	0	0	0
CCOC(=O)Cc1csc(NC(=O)/C=C\c2ccccc2)n1	0	?	?	0	0	0
O=C(Nc1cc(S(=O)(=O)N2CCOCC2)ccc1N1CCOCC1)c1ccccc1Cl	0	0	0	0	0	0
SMILES	HT1080NT lethal	TDP1 cell noCPT	TDP1 cell CPT	HT1080 IDH1KD tx	12-LOX inh	IL1B secr inh
Cc1c(C(C)C)c(=O)n(-c2ccc(S(=O)(=O)NCc3ccccc3)cc2)n1C	?	8.2µM	?	?	0	0
O=C(Nc1ccccc1)c1cccc(N2C(=O)C3C4C=CC(C5CC45)C3C2=O)c1 (stereo not drawn)	0	?	0	0	0	-55.2
COc1ccc(CNCCC(c2ccccc2)c2ccc3c(c2)OCO3)cc1 (stereo not drawn)	?	5.8µM	5.8µM	?	?	-87.5
C/C(=N\NC(=O)C(=O)Nc1cccc(Cl)c1)c1ccncc1	0	7.3µM	12µM	0	0	0
OC[C@@H]1CN(Cc2cccc3[nH]ccc23)C[C@H]1c1ccncc1	-	-	-	-	0	-
CC(C)Cn1c(N)c(C(=O)COC(=O)Cc2cccs2)c(=O)n(C)c1=O	0	23µM	18µM	0	0	0
C[C@@H](NC(=O)Cc1ccccc1)c1onc(-c2ccc(Cl)cc2)c1C(=O)O	-	-	-	-	0	-
CN(C)S(=O)(=O)c1ccc(S(=O)(=O)N2CCCC(C(=O)NC3CC3)C2)cc1 (stereo not drawn)	0	?	0	0	0	0
S=C(Nc1ccc(Cl)cc1)NC1CCCCC1	0	?	?	?	0	0
CCOC(=O)C1=C(C)N=c2s/c(=C\c3ccc(OCC(=O)O)c(OC)c3)c(=O)n2C1c1ccc(OC)cc1 (stereo not drawn)	0	0	0	0	0	0
CCOc1ccc(CCNC(=O)c2cccc(S(=O)(=O)N3CCCCC3)c2)cc1OCC	0	7.3µM	13µM	0	0	0
CCNC(=O)N(C1CC1)C1CCOC2(CCN(C(=O)Cc3ccccc3)CC2)C1 (stereo not drawn)	-	-	-	-	0	-
O=C(NCCc1c[nH]c2ccc(Cl)cc12)C1CCN(c2nc(Cl)nc3nc[nH]c23)CC1	-	-	-	-	0	-
OC(Cc1ccccc1Br)c1ncc(-c2ccc(Cl)cc2)[nH]1 (stereo not drawn)	?	?	?	21µM	?	0
CCc1cccc2c(C(C)=O)cn(CC(=O)NC3CC3)c12	-	-	-	-	32µM	-
